Dicer processing – inhibitors of human Dicer processing of pre-microRNA. Q9UPY3. cat-ELCCA pre-miR-21 Dicer processing, chemiluminescence; active compounds read high. z-score at 25 µM. 6% of 47,000 active; in the data active = z-score above about 3, passing the limit was not always enough;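 also: plate controls were vehicle for no effect and no enzyme for full effect; higher signal means more uncleaved substrate so more Dicer inhibition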
* = called active by the depositor. The entries come from a sample that favours hits as a whole.

SMILES	Dicer processing
CN(CCC#N)C(=S)Nc1ccc(F)cc1	-1.13
COc1ccc(OCC(O)Cn2c(NC3CCCCC3)nc3c2c(=O)n(C)c(=O)n3C)cc1 (stereo not drawn)	3.32*
CC(C)(C)NC(=S)Nc1ccc([N+](=O)[O-])cc1Cl	-0.48
NS(=O)(=O)c1ccc(CNC(=O)c2ccccc2)s1	1.01
Cn1cnc([N+](=O)[O-])c1N1CCN(c2ccc(C(F)(F)F)cn2)CC1	-3.09
N#C/C(=C\c1ncc(C(F)(F)F)cc1Cl)S(=O)(=O)c1ccccc1Cl	2.59
CCOC(=O)c1c(C)oc2ccc(O)c(CN(C)C)c12	4*
N#Cc1ccccc1NC(=O)Nc1cc(-c2cccs2)nn1-c1ccc(I)cc1	-1.89
C=CCSc1nnc(-c2ccc(Br)cc2)o1	1.65
N#Cc1nc(COc2ccccc2Cl)oc1N1CCCC1	-0.13
Cc1cc(Cl)cc2c(=O)c(C(=O)O)c[nH]c12	-0.67
S=C(NCCc1ccccn1)NC1CC2CCC1C2 (stereo not drawn)	0.36
O=C(NCc1ccccn1)C1c2ccccc2Oc2ccccc21	3.09*
CCOc1ccc2c(c1)C(C)=CC(C)(C)N2S(=O)(=O)c1ccc(Br)cc1	-0.54
CCOc1ccc(-c2cn(-c3ccccc3)c3[n+]2CCS3)cc1	-1.24
COc1ccc(N2C(=O)C3CC=C(Cl)CC3C2=O)cc1 (stereo not drawn)	-0.6
CCc1cccc(C)c1NC(=O)/C=C/c1ccco1	-0.32
CCOC(=O)c1sc(C)nc1C	0.33
CCOc1ccc2c(c1)CN(Cc1ccc(Cl)cc1)CO2	1.11
NC(=S)NNC(=O)c1ccc(Cl)cc1	-1.11
CN1CCc2ccccc2Cc2[nH]c3ccccc3c2CC1	-0.93
O=C1NC(=O)/C(=C/c2ccc3nccnc3c2)S1	0.01
Cn1c(=O)[nH]c2ncn(C)c2c1=O	-1.74
CC(C)(C)NC(=S)N/N=C/c1ccccc1Cl	-0.13
Cn1c(=O)c2c(-c3ccccc3)n(CCCO)cc2n(C)c1=O	5.83*
SMILES	Dicer processing
O=C(CC1SC(=Nc2ccccc2)NC1=O)Nc1ccccc1Cl (stereo not drawn)	-0.66
O=c1nc(Nc2ccccc2)oc2ccccc12	3.75*
CC1=C(C(=O)OC2CCCC2)C(c2ccc(F)cc2)C2=C(CC(c3cccs3)CC2=O)N1 (stereo not drawn)	0.71
CCS(=O)(=O)N1CCN(c2nc(-c3ccccc3)ns2)CC1	-0.23
O=C(Cc1cccs1)N1c2ccccc2Sc2ccccc21	0.57
Cc1cc2ncn(CC(O)COc3ccccc3C)c2cc1C (stereo not drawn)	0.96
O=C(Nc1nc2ccccc2c(=O)s1)c1ccc(Cl)cc1	0.27
CCCCCOC(=O)C1=C(C)NC2=C(C(=O)CC(C)(C)C2)C1c1cccc(F)c1 (stereo not drawn)	0.23
O=C1CSC2=NC3=C(CCc4ccccc43)C(c3ccc(F)cc3)N12 (stereo not drawn)	-1.22
COc1ccc2[nH]c(C(=O)O)cc2c1	0.75
Cc1ccccc1-n1c(=O)n(Cc2ccccc2)c(=O)c2[nH]cnc21	-0.57
Oc1ccccc1-c1ccnc2cc(-c3ccc(Cl)cc3)nn12	3.29*
Cc1ccc(C2C(C#N)=C3N=C(N)c4ccccc4N3C3=C2C(=O)CCC3)cc1 (stereo not drawn)	2.55
COc1ccc(NC(c2ccccn2)c2ccc3cccnc3c2O)cc1 (stereo not drawn)	3.12*
CC(=O)CCCNc1nc(-c2ccc(Cl)cc2)cs1	6.74*
CCOC(=O)NNC(=S)Nc1ccc(Cl)cc1	-1.9
Nc1ccc2nc(SCc3ccc(Cl)cc3)sc2c1	3.91*
O=C(CCn1nnc(-c2cccc(Cl)c2Cl)n1)N/N=C/c1ccc(Cl)cc1	2.39
CNC[C@H](O)c1ccc(O)c(O)c1	-1.86
O=C(CN1C(=O)COc2ccc(Cl)cc21)Nc1ccc2[nH]c(=O)[nH]c2c1	2.11
Cc1cc(-c2c(C(=O)N3CCOCC3)c(C)nn2-c2cccc(C(F)(F)F)c2)no1	-0.02
Cc1cc(C)c(S(=O)(=O)N2CCN(S(=O)(=O)c3c(C)cc(C)cc3C)CC2)c(C)c1	0.33
Cc1ccc(S(=O)(=O)n2cc(/C=C3\C(=O)Nc4ccccc43)c3ccccc32)cc1	-6.05
CC(C)OC(=O)c1cnn2c(C(F)(F)F)cc(-c3ccc(F)cc3)nc12	4.7*
O=S(=O)(c1cc(Cl)c(Cl)cc1Cl)N1CC=CCC1	-0.81
SMILES	Dicer processing
O=C(O)COc1cccc2ccccc12	1.33
CCOC(=O)c1sc(NC(=O)CC)nc1C	1.79
CN(C)S(=O)(=O)N(CC(=O)Nc1ccc(F)c(F)c1)c1ccccc1	4.29*
CCOc1ccc(C2Nc3ccc(C)cc3-c3cc(C)nn32)cc1 (stereo not drawn)	1.47
CCOc1ccccc1C(=O)NC(Nc1ccc(C)cn1)(C(F)(F)F)C(F)(F)F	-1.25
CC(=O)Nc1ccc(/C=C(\C#N)C(N)=O)cc1	-0.36

Bioassay records (PubChem BioAssay)
